The panel holds about 83,000 compounds, 20% with a hit somewhere; the sample as a whole holds those more often.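 48-hour exposure, single concentration, 96-well plates; percent growth endpoint where 0 means no net growth. Active: below 10.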 Unmarked numbers belong to inactive results. Active and inactive are the calls of the source.
How the values were obtained:
Assay in all cases: NCI-60 one-dose screen, 48 h (100 = growth as untreated, 0 = no growth, -100 = all killed)
Conditions in all cases: 10 µM unless noted
SR leukemia = tested on: SR leukemia
RPMI-8226 leukemia = tested on: RPMI-8226 leukemia
OVCAR-5 ovarian = tested on: OVCAR-5 ovarian
OVCAR-4 ovarian = tested on: OVCAR-4 ovarian
SK-OV-3 ovarian = tested on: SK-OV-3 ovarian
IGROV1 ovarian = tested on: IGROV1 ovarian
NCI/ADR-RES ovarian = tested on: NCI/ADR-RES ovarian
OVCAR-3 ovarian = tested on: OVCAR-3 ovarian
HS 578T breast = tested on: HS 578T breast
OVCAR-8 ovarian = tested on: OVCAR-8 ovarian

SMILES	growth (SR leukemia)	growth (RPMI-8226 leukemia)	growth (OVCAR-5 ovarian)	growth (OVCAR-4 ovarian)	growth (SK-OV-3 ovarian)	growth (IGROV1 ovarian)	growth (NCI/ADR-RES ovarian)	growth (OVCAR-3 ovarian)	growth (HS 578T breast)	growth (OVCAR-8 ovarian)
COc1cc(-c2cc(-c3nc4cc(Cl)c(Cl)cc4[nH]3)[nH]n2)cc(OC)c1OC	54.5%	-7.57% (active)	101%	52.5%	104%	87.2%	39.1%	–	–	–
COc1cc(C(=O)/C=C/c2cc(-c3ccc4c(c3)OCO4)n[nH]2)cc(OC)c1OC	-25.3% (active)	-42.4% (active)	57.6%	27.7%	60.8%	64.8%	-13.5% (active)	-17.8% (active)	–	–
COc1cc2nc(Cl)nc(Nc3cccc(C(=O)/C=C/c4ccc(F)cc4)c3)c2cc1OC	12.2%	-18.1% (active)	68.2%	64.9%	106%	51%	51.6%	43.4%	–	–
CC(C)=CCC/C(C)=C/CC/C(C)=C/CSC[C@H](NC(=O)CCCCCN1CCN(C)CC1)C(=O)NC1CCCCCC1	-20.1% (active)	51.8%	68.7%	–	96.4%	69.8%	72.3%	76.6%	–	–
CCOC(=O)N1CCN(CCCCOc2ccc(C(C)(C)CC)cc2)CC1	90.3%	84.4%	106%	93.8%	104%	110%	88.2%	–	108%	–
COc1ccc(-c2nc(SCC(=O)Nc3ccc(C(C)=O)cc3)[nH]c(=O)c2C#N)cc1	97.5%	114%	97.3%	108%	79.5%	106%	108%	108%	115%	–
Nc1c(C(=O)Nc2cccc(Br)c2)sc2nc3c(cc12)C(=O)CCC3	13.7%	38.3%	59.3%	77.2%	5.74% (active)	44%	26.9%	5.48% (active)	–	–
O=S(=O)(NCCCNc1cc(-c2cn(-c3ccccc3)nc2-c2cccc(O)c2)ccn1)c1ccc(F)cc1	6.17% (active)	–	65.5%	35.7%	49%	40.6%	25.9%	45.8%	24.3%	23.4%
Fc1ccc2nc(-c3cc(-c4ccc5c(c4)OCO5)n[nH]3)[nH]c2c1	10%	10.3%	84.3%	57.2%	70.3%	62.3%	42.4%	5.87% (active)	78.2%	–
COc1cc2[nH]c(C(=O)c3cc(OC)c(OC)c(OC)c3)c(N)c2cc1C#CC1CC1	13.4%	47.6%	38.4%	–	32.4%	42.1%	27.7%	2.8% (active)	-1.8% (active)	–
c1ccc2[nH]c(-c3cc(-c4ccc5c(c4)OCO5)n[nH]3)nc2c1	28%	7.45% (active)	86.4%	60.5%	76.9%	56.6%	59.6%	–	–	–
N=C(N)N=Nc1ccc(O)cc1	35.6% [100 µM]	65.7% [100 µM]	–	68.9% [100 µM]	106% [100 µM]	85% [100 µM]	36.8% [100 µM]	68.3% [100 µM]	60% [100 µM]	–
CCN(CC)c1ccc(/C=C/c2cc(C)c3ccccc3n2)cc1	43.6%	65.6%	92.4%	82.8%	57.7%	54.1%	15.9%	37.1%	93.8%	–
COc1ccc2nc(-c3cc(-c4cc(OC)c(OC)c(OC)c4)n[nH]3)[nH]c2c1	13.8%	-50.6% (active)	58.8%	-21.9% (active)	33.8%	18.7%	-0.97% (active)	-29% (active)	–	–
COC(=O)[C@]12CC[C@@H](C)[C@H](C)[C@@H]1C1=CC[C@@H]3[C@@]4(C)C[C@@H](OC(C)=O)[C@H](O)[C@@](C)(COC(C)=O)[C@@H]4[C@H](O)C[C@@]3(C)[C@]1(C)CC2	-17.7% (active)	-23.7% (active)	-75.8% (active)	-70.3% (active)	-81.5% (active)	-61.3% (active)	-63.7% (active)	–	-28.4% (active)	–
CCC(CC)C(=O)OC(C)COc1ccc(C(C)(C)C)cc1 (stereo unspecified)	98.2%	–	100%	113%	102%	112%	109%	107%	110%	86.2%

SMILES	growth (SR leukemia)	growth (RPMI-8226 leukemia)	growth (OVCAR-5 ovarian)	growth (OVCAR-4 ovarian)	growth (SK-OV-3 ovarian)	growth (IGROV1 ovarian)	growth (NCI/ADR-RES ovarian)	growth (OVCAR-3 ovarian)	growth (HS 578T breast)	growth (OVCAR-8 ovarian)
O=[N+]([O-])c1ccc(/C=N\Nc2ccccc2)cc1	106%	67.8%	88%	–	101%	78%	60%	82.5%	63.1%	–
COc1cc(-c2cc(-c3nc4ccccc4[nH]3)[nH]n2)cc(OC)c1OC	11.1%	-24.9% (active)	93.9%	44.3%	42.4%	47.4%	36.2%	33.8%	–	–
COc1ccc(-c2cc(/C=C/C(=O)c3ccc(N)cc3)[nH]n2)cc1	-20.2% (active)	-29.9% (active)	54.5%	33.1%	-8.64% (active)	32.8%	17.5%	-34.1% (active)	–	–
C=C(C)[C@@H]1CC[C@]2(CN)CC[C@]3(C)[C@H](CC[C@@H]4[C@@](C)(CCCN)[C@H](C(=C)C)CC[C@]43C)[C@@H]12	-3.93% (active)	58.5%	103%	102%	107%	86.9%	94.5%	89.4%	–	–
O=c1c(CNc2ccc(S(=O)(=O)Nc3nccs3)cc2)coc2ccccc12	94.7%	92.1%	92.8%	99.9%	102%	101%	102%	110%	–	–
O=C(CCCCCn1c2ccccc2c2c3c(c4c5ccccc5[nH]c4c21)C(=O)N(O)C3=O)N1CCOCC1	8.26% (active)	14.9%	116%	64.5%	70.4%	-26.5% (active)	73.7%	–	66.5%	–
NC(=O)[C@@H]1CC2CCC1C2 (stereo partly specified)	90.6%	93.3%	95%	106%	101%	110%	121%	93.4%	–	–
O=c1c2sc3ncc(Br)cc3c2ncn1-c1cccc(Cl)c1	76.6%	75.1%	94.6%	-25.9% (active)	67.6%	83.9%	80.8%	–	–	–
CC(C)(C)c1nc(-c2ccc(O)c(O)c2)cs1	26.9%	39.2%	–	76.2%	90.6%	43.8%	35.5%	61.2%	–	–
Cc1ccc(/C=C(\C#N)c2cc3ccccc3n2C)cc1	25.2%	–	38.7%	61%	67.8%	30.5%	-2.11% (active)	-12.6% (active)	34.1%	38.9%
COc1ccc(-c2n/c(=C\c3c(O)[nH]c4ccc(OC)cc34)cc3c2=Nc2ccccc2-3)cc1	7.13% (active)	–	135%	-42.1% (active)	114%	98.3%	4.41% (active)	-57.5% (active)	–	11.8%
Fc1ccc(Nc2nc(Nc3ccc(-c4nc5ccccc5[nH]4)cc3)nc(N3CCCC3)n2)cc1	10.7%	–	97.4%	88.6%	75.1%	83%	63%	94.4%	–	81.7%
OCC(CO)(CCl)CCl	95.6%	–	98.1%	109%	88.5%	109%	99%	105%	105%	101%
Cc1ccc(N(CC(=O)Nc2ccc(S(=O)(=O)NC3CCN(C)CC3)cc2)S(=O)(=O)c2ccc(Cl)cc2)cc1	5.99% (active)	–	91.6%	87.8%	105%	85.7%	98.6%	72.5%	69.5%	96.2%
Nc1ncnc2nc(Br)[nH]c12	91.8%	–	99.8%	102%	95.2%	106%	97.1%	106%	103%	92.8%
CC(C)/C=C/CC[C@](C)(O)[C@H]1CC[C@]2(C)[C@@H]1CC[C@@H]1[C@@]3(C)C/C(=C/c4cccc(C(F)(F)F)c4)C(=O)C(C)(C)[C@@H]3CC[C@]12C	82.6%	–	107%	87.2%	103%	104%	97.8%	93.8%	99.7%	87.6%
